Assay outcomes (PubChem)
The sample as a whole holds a higher share of hits than the screen did.
HTT aggregate = mutant huntingtin aggregation inhibition. PC12 HttQ103-GFP aggregates, Acumen cytometry, 40 h. Potency, µM (top dose mostly 46.1 µM), hits mostly inhibitors. actives 1.1% (n = 220,000); also: nearly all actives have a fitted effect of over 60% in size
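PC12 cells stably carrying ecdysone-inducible HTT exon 1 Q103–GFP were induced with tebufenozide (100 nM final) and treated with library compounds in titration. GFP aggregates in lysates were counted by laser scanning cytometry.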
PINK1 expr mod = PINK1 expression modulation | AID 624263 | PINK1 immunofluorescence, high-content cytometry, 24 h | actives 0.2% (n = 410,000) | Potency, µM (titrated, usually from 76.6 µM), most hits filed as activators; active = well fitted activation curve with a large enough effect; inconclusive = small, poorly fitted or top-dose-only effect; cell line not stated here; also: nearly all actives have a fitted effect of over 65% in size
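Stable cell line treated 24 h with compounds at 5 concentrations (CCCP controls), then fixed and immunostained for PINK1 plus nuclear and cell stains; PINK1 immunofluorescence quantified by laser-scanning microplate cytometry.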
Epigenetic reg = derepresses silenced GFP reporter in murine cells. murine LDR cells, GFP reporter derepression, 30 h. Potency, µM (titrated, usually from 53.9 µM), actives largely listed as activators. actives 0.2% (n = 280,000); also: nearly all actives have a fitted effect of over 60% in size
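Reporter derepression read as number of fluorescent GFP-positive objects, 20-120 um in size, counted by laser-scanning cytometer. Mouse LDR line with an epigenetically silenced CMV-GFP locus; compound incubation 30 h, 37 C.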
HTT cytoprotect = Huntington cell model cytoprotection by ATP luminescence | AID 1471 | Potency, µM (top dose mostly 56.4 µM), actives largely listed as activators | actives 0.14% (n = 230,000) | PC12 HTT-Q103 induced, cytoprotection, ATP luminescence, 40 h; also: nearly all actives have a fitted effect of over 45% in size
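Quantitative HTS on tebufenozide-induced (100 nM) PC12 cells expressing HTTQ103 exon 1–GFP; compounds tested as a concentration series; survival measured via cellular ATP.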
Numbers stand for hits; [ ] = dose if it differs, or a comment. Unless noted, calls follow the shape of the dose curve; as a rule, active = well fitted curve in the direction sought with a large enough effect; inconclusive = small, poorly fitted or top-dose-only effect, or another doubt; inactive = no such curve, though single readings can be large; an effect the other way counts as inactive or inconclusive.

For Cc1cc(C)c(C(=O)COC(=O)c2cc([N+](=O)[O-])ccc2NCCO)cc1C the results were HTT aggregate 0.014µM, PINK1 expr mod inactive and Epigenetic reg inactive.
Screening Cc1ccc(C(=O)Nc2ncc([N+](=O)[O-])s2)cc1 returned PINK1 expr mod 35.5µM.
CC(=O)Nc1ccc(NC(=O)COC(=O)c2c3c(nc4ccccc24)CCN(Cc2ccccc2)C3)cc1 was read as HTT aggregate 3.98µM, PINK1 expr mod inactive, Epigenetic reg inactive and HTT cytoprotect inactive[10 µM].
`COc1cc(OC)c(/C=C2/C(=O)Nc3ccccc32)c(OC)c1` gave Epigenetic reg inactive and HTT cytoprotect inactive[1.9 µM].
For COc1ccccc1CN1CCC(CNS(=O)(=O)c2cc(-c3onc(C)c3C)ccc2OC)CC1 the results were PINK1 expr mod inactive and Epigenetic reg inactive.
`O=C(Nc1nc(-c2ccccc2)cs1)c1ccccc1NS(=O)(=O)c1ccc(F)cc1` gave HTT aggregate 1.78µM, PINK1 expr mod inconclusive, Epigenetic reg inactive and HTT cytoprotect inactive[10 µM].
For COc1ccc(OC)c(NC(=O)CSC2=Nc3ccccc3C3=NC(CC(=O)NCc4ccco4)C(=O)N23)c1 (centres undefined) the results were PINK1 expr mod inactive and Epigenetic reg inactive.
CSc1nc(N)nc(SCCS(=O)(=O)c2ccc(Cl)cc2)c1C#N was read as HTT aggregate 10µM, PINK1 expr mod inconclusive, Epigenetic reg inactive and HTT cytoprotect inactive[0.074 µM].
For CCCCN=c1scc(-c2ccc3c(c2)NC(=O)CO3)n1N=C1CCCC1 the results were HTT aggregate inconclusive, PINK1 expr mod inconclusive, Epigenetic reg inactive and HTT cytoprotect inactive.
Screening Oc1ccc(CN2CCCCC2)c2cccnc12 returned HTT aggregate inactive[1.84 µM], PINK1 expr mod inactive, Epigenetic reg inconclusive and HTT cytoprotect inactive[1.9 µM].
Screening CCN(CC)CCNC(C(=O)Nc1ccc([N+](=O)[O-])cc1Br)c1ccccc1 (centres undefined) returned HTT aggregate inactive, PINK1 expr mod inactive, Epigenetic reg inactive and HTT cytoprotect inactive[0.074 µM].
`O=[N+]([O-])c1ccc(O)c(/C=N/NC(=S)Nc2ccc(Cl)cc2Cl)c1` gave HTT aggregate inactive[9.22 µM], PINK1 expr mod 39.8µM, Epigenetic reg inactive and HTT cytoprotect inactive[10 µM].
For CCN(CC)S(=O)(=O)c1ccc(NC(=O)c2ccc(Sc3nncn3C)c([N+](=O)[O-])c2)cc1 the results were HTT aggregate inactive, PINK1 expr mod inactive, Epigenetic reg inactive and HTT cytoprotect inactive[1.9 µM].
CCCCc1nc2cc(C(=O)N(C)C3CCOCC3)ccc2o1 was read as PINK1 expr mod inactive.
Screening CCCCN1C(=O)/C(=C/C=C2\Oc3ccccc3N2CC)SC1=S returned HTT aggregate inconclusive, PINK1 expr mod inconclusive, Epigenetic reg 1µM and HTT cytoprotect inactive[10 µM].
Screening Cn1nc(C(F)(F)F)c(/C=N/OC(=O)c2ccccc2)c1Cl returned HTT aggregate inactive, PINK1 expr mod inactive, Epigenetic reg inactive and HTT cytoprotect inactive.
COc1ccc(N2CCN(C(CNC(=O)C(=O)NCCC3=CCCCC3)c3ccco3)CC2)cc1 (centres undefined) was read as HTT aggregate inactive, PINK1 expr mod inactive, Epigenetic reg inactive and HTT cytoprotect inactive[10 µM].
For COc1ccc(C2C3=C(CC(C)(C)CC3=O)Oc3ncn(Cc4ccccc4)c(=N)c32)cc1 (centres undefined) the results were HTT aggregate inactive, PINK1 expr mod inactive, Epigenetic reg inactive and HTT cytoprotect 3.98µM.
CCCCC[n+]1cccc2c3ccccc3ccc21 was read as HTT aggregate 2.51µM, PINK1 expr mod inactive, Epigenetic reg inactive and HTT cytoprotect inactive.
Screening Cc1ccc2cc(CCNS(=O)(=O)c3ccc(F)cc3)c(=O)[nH]c2c1C returned HTT aggregate inactive[9.22 µM], PINK1 expr mod inactive, Epigenetic reg inactive and HTT cytoprotect inactive[10 µM].
CC(C)(C)c1ccc(C(=O)Nc2cccc([N+](=O)[O-])c2)cc1 was read as HTT aggregate inactive, PINK1 expr mod 44.7µM and Epigenetic reg inactive.
CCN(CC)c1ccc(/C=N/N2C(=O)c3ccccc3C2=O)cc1 was read as HTT aggregate inactive, PINK1 expr mod inactive and Epigenetic reg inactive.
CCC1CN(CC(=O)NCc2n[nH]c3c2CCCCC3)Cc2cc(OC)ccc2O1 (centres undefined) was read as PINK1 expr mod inactive.
`O=C1NCCN1c1ncc([N+](=O)[O-])s1` gave HTT aggregate inactive, PINK1 expr mod inactive, Epigenetic reg inactive and HTT cytoprotect 0.089µM.
O=C(/C=C/c1ccc(S(=O)(=O)NCc2ccco2)cc1)NCc1cccc(Cl)c1 was read as HTT aggregate inconclusive, PINK1 expr mod inactive, Epigenetic reg inactive and HTT cytoprotect inactive[10 µM].
C/C(=N\NC(=O)c1cccc(S(=O)(=O)N2CCCC2)c1)c1ccccc1F was read as PINK1 expr mod inactive.
For C=CCn1c(-c2ccc(N)cc2)nc2ccccc21 the results were HTT aggregate inactive, PINK1 expr mod inactive, Epigenetic reg inactive and HTT cytoprotect inactive.
Screening COC(=O)c1sccc1NC(=O)Cc1ccc(OC)cc1 returned HTT aggregate 39.8µM, PINK1 expr mod inactive and Epigenetic reg inactive.
CC(C)N1CCc2c(sc(NC(=O)c3cc4cc([N+](=O)[O-])ccc4s3)c2C(N)=O)C1 was read as HTT aggregate inactive[9.22 µM], PINK1 expr mod inactive, Epigenetic reg inconclusive and HTT cytoprotect inactive.
COc1ccccc1C(=O)Nc1c(C(=O)c2ccccc2)oc2ccccc12 was read as PINK1 expr mod inactive and Epigenetic reg inactive.
Screening CCC(=O)N(C1=C(NC)C(=O)c2ccccc2C1=O)C(C)C returned HTT aggregate 28µM, PINK1 expr mod inactive, Epigenetic reg inactive and HTT cytoprotect inactive.
Screening CCN(CC)C(=O)c1sc(NC(=O)c2ccc(C)c([N+](=O)[O-])c2)c(C#N)c1C returned HTT aggregate 12.6µM, PINK1 expr mod inactive, Epigenetic reg inactive and HTT cytoprotect inactive.
For Cc1cccnc1CN1CCN(C(=O)c2cc(COc3ccc4ncccc4c3)on2)CC1 the results were HTT aggregate 6.3µM, PINK1 expr mod inactive, Epigenetic reg inactive and HTT cytoprotect inactive.
Screening COc1ccc(S(=O)(=O)NN(C)C)cc1N(C)S(=O)(=O)c1ccc(Cl)cc1 returned HTT aggregate inactive, PINK1 expr mod inactive, Epigenetic reg inactive and HTT cytoprotect inactive[1.9 µM].
Screening N#C/C(=C\c1ccc(-c2cccc([N+](=O)[O-])c2)o1)C(=O)N1CCOCC1 returned HTT aggregate inactive[9.22 µM], PINK1 expr mod inactive, Epigenetic reg inactive and HTT cytoprotect inactive[10 µM].
For Cc1onc(-c2c(F)cccc2Cl)c1C(=O)Nc1nnc(C(F)(F)F)s1 the results were PINK1 expr mod 15.8µM.
Screening Cn1c(Sc2ccc(Cl)cc2)c(C=O)c2ccccc21 returned HTT aggregate 7.94µM, PINK1 expr mod inactive, Epigenetic reg inactive and HTT cytoprotect inactive[10 µM].
`CCOc1ccc(C(C)NC(=S)NC2CCCCC2)cc1` (centres undefined) gave HTT aggregate 0.562µM, PINK1 expr mod inconclusive, Epigenetic reg inactive and HTT cytoprotect inactive[10 µM].
